{
  "source": "paper PMC5540273",
  "about": "(PLoS ONE, 2017);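 also: KINOMEscan kinase panel screen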",
  "data": [
    {"test_system": "PDGFRB", "conditions": "concentration: 1 μM, replicates: in singlicate; n = 1", "units": {"%Inh": "%"}, "values": [
      {"smiles": "CCC(CC)(CC)n1cnc2c(N)ncnc21", "note": "[SKF-97620]", "%Inh": 0},
      {"smiles": "Cc1ccc(NC(=O)c2cccc(C#N)c2)cc1-c1ccc(C(=O)Nc2ccncc2)cc1", "note": "[GSK1398463]", "%Inh": 100},
      {"smiles": "CSc1nn2c(=O)cc(N3CCOCC3)nc2n1Cc1cccc(Cl)c1Cl", "note": "[GSK2347225]", "%Inh": 24},
      {"smiles": "FC(F)(F)c1cc(Nc2nccc(-c3c(-c4ccc(Cl)cc4)nn4ncccc34)n2)ccc1Cl", "note": "[GW829351]", "%Inh": 3},
      {"smiles": "CC(=O)Nc1n[nH]c2ncc(-c3ccccc3)cc12", "note": "[SB-548492]", "%Inh": 90},
      {"smiles": "O=C(Nc1n[nH]c2nc(-c3ccco3)c(Br)cc12)c1ccc(CN2CCCC2)cc1.O=C(O)[C@H](O)[C@@H](O)C(=O)O", "note": "[SB-742352]", "%Inh": 99.7},
      {"smiles": "O=C(NCCCN1CCCC1=O)c1cnc(NCc2cc(Cl)ccc2Cl)nc1NC1CCNCC1", "%Inh": 0},
      {"smiles": "Nc1nccc2scc(-c3ccc4c(c3)CCN4C(=O)Cc3cc(F)ccc3F)c12", "note": "[GSK2587663]", "%Inh": 35},
      {"smiles": "CN1CCC(n2cnc(-c3ccc(F)cc3)c2-c2ccnc(NC3CCNCC3)n2)CC1", "note": "[SB-229482]", "%Inh": 29},
      {"smiles": "Oc1ccc2ncnc(Nc3ccc(OCc4ccccc4)cc3)c2c1", "note": "[GI262866]", "%Inh": 21},
      {"smiles": "COc1ccc(NC(=O)c2ccc(-c3cc(-c4nnc(C)o4)ccc3C)cc2)cc1", "note": "[GW595885]", "%Inh": 47},
      {"smiles": "CC(C)N1CCC(n2cnc(-c3ccc(F)cc3)c2-c2ccnc(N)n2)CC1", "note": "[SB-223132]", "%Inh": 0},
      {"smiles": "COc1ccc(Nc2nccc(N3CCC(NC(=O)Nc4ccc5c(c4)OCO5)C3)n2)cc1", "note": "(stereo not drawn) [GSK1379745]", "%Inh": 24},
      {"smiles": "COC(=O)c1cccc(NC(=O)NCCNc2ccnc(Nc3ccc(F)cc3)n2)c1", "note": "[GSK1379883]", "%Inh": 51},
      {"smiles": "COc1cc2c(Nc3cccc(NC(=O)c4ccccc4)c3)ncnc2cc1OCCCN1CCOCC1", "note": "[GSK223810]", "%Inh": 85},
      {"smiles": "O=C(Nc1ccccc1)Nc1ccc(Oc2ccc3nccn3n2)cc1", "%Inh": 99},
      {"smiles": "Nc1nc(-c2ccccn2)c(-c2ccnc3ccccc23)s1", "note": "[GW548057]", "%Inh": 23},
      {"smiles": "Cc1ccc(O)cc1Nc1cc(C(F)(F)F)nc2ccc(-c3ccncc3)cc12", "note": "[GW630823]", "%Inh": 10},
      {"smiles": "Fc1cccc(COc2ccc(Nc3ncnc4sc(-c5ccc[nH]5)cc34)cc2Cl)c1", "note": "[GW707818]", "%Inh": 19},
      {"smiles": "Fc1cccc(COc2ccc(Nc3ncnc4cc[nH]c34)cc2Cl)c1", "%Inh": 25},
      {"smiles": "Nc1nc(-c2ccc3c(N)n[nH]c3c2)cc(N2CCC[C@@H](C(=O)Nc3ccccc3)C2)n1.O=C(O)C(F)(F)F.O=C(O)C(F)(F)F", "note": "[GSK2288359]", "%Inh": 31},
      {"smiles": "O=C(CCO)NCCn1ccc2ncnc(Nc3ccc(Oc4cccc(C(F)(F)F)c4)c(Cl)c3)c21", "%Inh": 0},
      {"smiles": "CNc1nccc(-c2c(-c3ccc(F)cc3)ncn2CCCN2CCOCC2)n1", "note": "[SB-222516]", "%Inh": 4},
      {"smiles": "Cc1ccc(C)c(NC(=O)NCCNc2ccnc(Nc3ccc(F)cc3)n2)c1", "note": "[GSK1379878]", "%Inh": 6},
      {"smiles": "CC(C)(C)c1ccc(-n2cnc3c(N)ncnc32)cc1", "note": "[SKF-97263]", "%Inh": 31},
      {"smiles": "CS(=O)(=O)CCNCc1nc(-c2ccc3ncnc(Nc4ccc(OCc5cccc(F)c5)c(Cl)c4)c3c2)cs1.Cl", "note": "[GW583340]", "%Inh": 12},
      {"smiles": "CCCc1ccc(S(=O)(=O)NC2CCN(c3ccnc(Nc4ccc(OC)cc4)n3)C2)cc1", "note": "(stereo not drawn) [GSK1379737]", "%Inh": 51},
      {"smiles": "FC(F)(F)c1ccc(-c2nn3ncccc3c2-c2ccnc(Nc3cccc(C(F)(F)F)c3)n2)cc1", "note": "[GW828205]", "%Inh": 9},
      {"smiles": "Cc1cccc(-c2nc(Nc3ccc4[nH]nnc4c3)c3ccccc3n2)n1", "note": "[GW867587]", "%Inh": 0},
      {"smiles": "O=C(Nc1ccccc1F)NC1CCN(c2ccnc(Nc3ccc(F)cc3)n2)C1", "note": "(stereo not drawn) [GSK1379722]", "%Inh": 8},
      {"smiles": "COc1ccc(NC(=O)Nc2ccc(C)c(-c3ccc(C(=O)Nc4ccncc4)cc3)c2)cc1", "note": "[GSK1398475]", "%Inh": 100},
      {"smiles": "Clc1ccc(-c2cc(-c3c[nH]nc3-c3ccccn3)ccn2)cc1", "note": "[GW681251]", "%Inh": 62},
      {"smiles": "Clc1cc(Nc2ncnc3cc[nH]c23)ccc1OCc1ccccn1", "%Inh": 38},
      {"smiles": "CNc1nccc(-c2c(-c3ccc(F)cc3)ncn2C2CCN(C)CC2)n1", "note": "[SB-222903]", "%Inh": 17},
      {"smiles": "c1ccc(-c2ccc3c(-c4ccnc(Nc5ccc6c(c5)OCCO6)n4)cnn3n2)cc1", "note": "[GW818941]", "%Inh": 4}
    ]},
    {"test_system": "PDPK1", "conditions": "concentration: 1 μM, replicates: in singlicate; n = 1", "units": {"%Inh": "%"}, "values": [
      {"smiles": "CCC(CC)(CC)n1cnc2c(N)ncnc21", "note": "[SKF-97620]", "%Inh": 0},
      {"smiles": "Cc1ccc(NC(=O)c2cccc(C#N)c2)cc1-c1ccc(C(=O)Nc2ccncc2)cc1", "note": "[GSK1398463]", "%Inh": 17},
      {"smiles": "CSc1nn2c(=O)cc(N3CCOCC3)nc2n1Cc1cccc(Cl)c1Cl", "note": "[GSK2347225]", "%Inh": 0},
      {"smiles": "FC(F)(F)c1cc(Nc2nccc(-c3c(-c4ccc(Cl)cc4)nn4ncccc34)n2)ccc1Cl", "note": "[GW829351]", "%Inh": 0},
      {"smiles": "CC(=O)Nc1n[nH]c2ncc(-c3ccccc3)cc12", "note": "[SB-548492]", "%Inh": 0},
      {"smiles": "O=C(Nc1n[nH]c2nc(-c3ccco3)c(Br)cc12)c1ccc(CN2CCCC2)cc1.O=C(O)[C@H](O)[C@@H](O)C(=O)O", "note": "[SB-742352]", "%Inh": 0},
      {"smiles": "O=C(NCCCN1CCCC1=O)c1cnc(NCc2cc(Cl)ccc2Cl)nc1NC1CCNCC1", "%Inh": 7},
      {"smiles": "Nc1nccc2scc(-c3ccc4c(c3)CCN4C(=O)Cc3cc(F)ccc3F)c12", "note": "[GSK2587663]", "%Inh": 0},
      {"smiles": "CN1CCC(n2cnc(-c3ccc(F)cc3)c2-c2ccnc(NC3CCNCC3)n2)CC1", "note": "[SB-229482]", "%Inh": 0},
      {"smiles": "Oc1ccc2ncnc(Nc3ccc(OCc4ccccc4)cc3)c2c1", "note": "[GI262866]", "%Inh": 0},
      {"smiles": "COc1ccc(NC(=O)c2ccc(-c3cc(-c4nnc(C)o4)ccc3C)cc2)cc1", "note": "[GW595885]", "%Inh": 0},
      {"smiles": "CC(C)N1CCC(n2cnc(-c3ccc(F)cc3)c2-c2ccnc(N)n2)CC1", "note": "[SB-223132]", "%Inh": 5},
      {"smiles": "COc1ccc(Nc2nccc(N3CCC(NC(=O)Nc4ccc5c(c4)OCO5)C3)n2)cc1", "note": "(stereo not drawn) [GSK1379745]", "%Inh": 27},
      {"smiles": "COC(=O)c1cccc(NC(=O)NCCNc2ccnc(Nc3ccc(F)cc3)n2)c1", "note": "[GSK1379883]", "%Inh": 5},
      {"smiles": "COc1cc2c(Nc3cccc(NC(=O)c4ccccc4)c3)ncnc2cc1OCCCN1CCOCC1", "note": "[GSK223810]", "%Inh": 100},
      {"smiles": "O=C(Nc1ccccc1)Nc1ccc(Oc2ccc3nccn3n2)cc1", "%Inh": 0},
      {"smiles": "Nc1nc(-c2ccccn2)c(-c2ccnc3ccccc23)s1", "note": "[GW548057]", "%Inh": 0},
      {"smiles": "Cc1ccc(O)cc1Nc1cc(C(F)(F)F)nc2ccc(-c3ccncc3)cc12", "note": "[GW630823]", "%Inh": 0},
      {"smiles": "Fc1cccc(COc2ccc(Nc3ncnc4sc(-c5ccc[nH]5)cc34)cc2Cl)c1", "note": "[GW707818]", "%Inh": 5},
      {"smiles": "Fc1cccc(COc2ccc(Nc3ncnc4cc[nH]c34)cc2Cl)c1", "%Inh": 4},
      {"smiles": "O=C(CCO)NCCn1ccc2ncnc(Nc3ccc(Oc4cccc(C(F)(F)F)c4)c(Cl)c3)c21", "%Inh": 0},
      {"smiles": "CNc1nccc(-c2c(-c3ccc(F)cc3)ncn2CCCN2CCOCC2)n1", "note": "[SB-222516]", "%Inh": 0},
      {"smiles": "Cc1ccc(C)c(NC(=O)NCCNc2ccnc(Nc3ccc(F)cc3)n2)c1", "note": "[GSK1379878]", "%Inh": 0},
      {"smiles": "CC(C)(C)c1ccc(-n2cnc3c(N)ncnc32)cc1", "note": "[SKF-97263]", "%Inh": 5},
      {"smiles": "CS(=O)(=O)CCNCc1nc(-c2ccc3ncnc(Nc4ccc(OCc5cccc(F)c5)c(Cl)c4)c3c2)cs1.Cl", "note": "[GW583340]", "%Inh": 0},
      {"smiles": "CCCc1ccc(S(=O)(=O)NC2CCN(c3ccnc(Nc4ccc(OC)cc4)n3)C2)cc1", "note": "(stereo not drawn) [GSK1379737]", "%Inh": 0},
      {"smiles": "FC(F)(F)c1ccc(-c2nn3ncccc3c2-c2ccnc(Nc3cccc(C(F)(F)F)c3)n2)cc1", "note": "[GW828205]", "%Inh": 0},
      {"smiles": "Cc1cccc(-c2nc(Nc3ccc4[nH]nnc4c3)c3ccccc3n2)n1", "note": "[GW867587]", "%Inh": 0},
      {"smiles": "O=C(Nc1ccccc1F)NC1CCN(c2ccnc(Nc3ccc(F)cc3)n2)C1", "note": "(stereo not drawn) [GSK1379722]", "%Inh": 14},
      {"smiles": "COc1ccc(NC(=O)Nc2ccc(C)c(-c3ccc(C(=O)Nc4ccncc4)cc3)c2)cc1", "note": "[GSK1398475]", "%Inh": 0},
      {"smiles": "Clc1ccc(-c2cc(-c3c[nH]nc3-c3ccccn3)ccn2)cc1", "note": "[GW681251]", "%Inh": 0},
      {"smiles": "Clc1cc(Nc2ncnc3cc[nH]c23)ccc1OCc1ccccn1", "%Inh": 0},
      {"smiles": "CNc1nccc(-c2c(-c3ccc(F)cc3)ncn2C2CCN(C)CC2)n1", "note": "[SB-222903]", "%Inh": 0},
      {"smiles": "c1ccc(-c2ccc3c(-c4ccnc(Nc5ccc6c(c5)OCCO6)n4)cnn3n2)cc1", "note": "[GW818941]", "%Inh": 17}
    ]}
  ]
}
